This is a sample that favours compounds with a hit; in the whole collection about 5.7% have one here.
hcDAF12 agonist: H. contortus DAF-12 nuclear receptor activators, primary screen, cell-based, luminescence, HEK293, lit1-tk-luc reporter | AID 652067, 2013 | actives 1.4% (n = 370,000) | HEK293 hcDAF-12 lit1-tk-luc reporter; 0% DMSO, 100% Δ7-dafachronic acid | activation, % at 6.8 µM;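 active = activation above the mean of all tested compounds plus 3 SD, cut at about 5.5% in these data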;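 note: 100% = response to 3 µM Δ7-dafachronic acid high control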
DAX1 inh-1: DAX1 (NR0B1) inhibitors on StAR promoter, primary screen, cell-based, luminescence, SF-1 (NR5A1), full-length DAX-1; HEK293T StAR-luciferase reporter, SF-1/DAX-1 repression relief; inhibition, % at 6.8 µM; actives 1.1% (n = 370,000); AID 652010, 2013;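 active = inhibition above the mean over all tested compounds plus 3 SD, cut at about 3.6% in these data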;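 note: 0% = DAX-1 cells with DMSO and 100% = cells lacking DAX-1 with DMSO; higher inhibition means more luminescence from relief of DAX-1 repression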
DAX1 inh-2: DAX1 (NR0B1) inhibitors, primary screen, cell-based, HEK293, Gal4-DAX1, luciferase luminescence | inhibition, % at 6.75 µM | AID 504766, 2011 | actives 0.99% (n = 340,000) | HEK293 Gal4-DAX1 luciferase reporter;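 active = inhibition above the mean over all tested compounds plus 3 SD, cut at about 4.2% in these data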;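 note: 0% = DAX1-transfected cells with DMSO and 100% = empty-vector control cells with DMSO; inhibition shows as a rise in luminescence from relieved DAX1 repression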
AHR activator: AHR activators, primary screen, cell-based, luminescence, luciferase reporter, human; Aryl hydrocarbon receptor (Homo sapiens), P35869; AHR-responsive luciferase reporter cells; activation, % at 5 µM; actives 2.5% (n = 320,000); in the data active = activation above about 47%;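 note: 0% = vehicle wells and 100% = reference agonist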
Target sequence (P35869 whole entry, looked up): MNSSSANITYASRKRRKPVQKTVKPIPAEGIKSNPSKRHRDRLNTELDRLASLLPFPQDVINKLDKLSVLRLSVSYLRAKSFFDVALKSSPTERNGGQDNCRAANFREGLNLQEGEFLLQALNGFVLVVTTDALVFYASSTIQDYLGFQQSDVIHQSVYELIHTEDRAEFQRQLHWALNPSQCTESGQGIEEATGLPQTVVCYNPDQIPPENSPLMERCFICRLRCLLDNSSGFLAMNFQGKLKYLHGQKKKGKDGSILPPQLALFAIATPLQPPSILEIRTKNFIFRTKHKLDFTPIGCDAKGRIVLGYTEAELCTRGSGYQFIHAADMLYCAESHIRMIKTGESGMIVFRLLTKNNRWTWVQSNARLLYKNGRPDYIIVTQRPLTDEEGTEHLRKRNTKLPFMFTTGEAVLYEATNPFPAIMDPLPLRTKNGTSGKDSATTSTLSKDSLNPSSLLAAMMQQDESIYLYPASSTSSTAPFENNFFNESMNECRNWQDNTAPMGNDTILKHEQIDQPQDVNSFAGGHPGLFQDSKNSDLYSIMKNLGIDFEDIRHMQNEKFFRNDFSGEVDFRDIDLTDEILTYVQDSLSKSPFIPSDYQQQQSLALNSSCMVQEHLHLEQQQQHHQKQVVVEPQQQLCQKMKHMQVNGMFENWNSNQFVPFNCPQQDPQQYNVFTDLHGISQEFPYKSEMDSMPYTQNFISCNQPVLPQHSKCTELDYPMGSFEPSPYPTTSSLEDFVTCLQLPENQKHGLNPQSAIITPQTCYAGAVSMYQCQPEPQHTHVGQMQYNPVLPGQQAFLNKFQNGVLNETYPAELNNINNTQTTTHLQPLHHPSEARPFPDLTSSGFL
hgDAF12 agonist: H. glycines DAF-12 receptor agonists, primary screen, cell-based, luminescence, HEK293, GAL4 fusion, UAS-luciferase | HEK293 GAL4-hgDAF12 UAS-luciferase reporter, agonist luminescence; normalized to butyrate control | activation, % at 6.8 µM | actives 1.8% (n = 370,000) | AID 687014, 2013;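 active = activation above a cutoff set at the mean of all screened compounds plus 3 SD, cut at about 10% in these data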;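 note: 0% = DMSO wells and 100% = sodium butyrate wells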
ssDAF12 agonist: S. stercoralis DAF-12 nuclear receptor activators, primary screen, cell-based, luminescence, HEK293, GRIP1 co-expression, lit1-tk-luc; HEK293 ssDAF-12/GRIP1 lit1-tk-luc reporter; % of 3 µM dafachronic acid response; activation, % at 6.8 µM; actives 1% (n = 370,000); AID 652126, 2013;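 active = activation above the mean over all tested compounds plus 3 SD, cut at about 0.9% in these data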;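 note: 0% = DMSO-only wells and 100% = 3 µM delta7-dafachronic acid wells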
Active calls of the source: *; . = not tested or not shown.

SMILES | hcDAF12 agonist | DAX1 inh-1 | DAX1 inh-2 | AHR activator | hgDAF12 agonist | ssDAF12 agonist
O=C(C1CC1)N1CCC(C(O)(c2ccccc2)c2ccccc2)CC1 | -1 | 0 | 5.1* | -3 | 0 | -1
CCCCNC(=S)N(C)/N=C/c1c(C)[nH]c2ccccc12 | -1 | -1 | -2 | 71* | -4 | 0
CCN1CCN(C(=O)C2=CC(c3ccc(C)cc3)=NS(=O)(=O)N2C)CC1 | 0 | -2 | 4.5* | 35 | 1 | -1
COCC(=O)n1nc(-c2ccccc2)nc1NCc1cccs1 | 0 | 2 | 5.2* | . | 8 | -1
C[n+]1c2n(c3ccccc31)N=C(c1ccc(Cl)cc1)CS2 | -2 | -3 | -4 | 64* | -8 | -2
COc1ccc(Nc2ccc([N+](=O)[O-])cn2)cc1 | 1 | 1 | 2 | 4 | 5 | -1
CCCN=C(C)C1=C(O)c2ccccc2C1=O | 1 | 1 | 5.3* | -2 | 10 | -2
CC1=Nn2c(nnc2-c2cc(-c3ccccc3)n[nH]2)SC1 | 2 | 0 | 1 | 79* | 0 | 0
C(=N\N=C\c1ccccc1)/c1ccccc1 | -1 | 1 | 5.0* | -4 | 2 | 0
O=C1C2C3C=CC(CC3)C2C(=O)N1c1cccc(Br)c1 (configuration not stated) | -3 | 0 | 0 | -2 | -1 | -2
C(=N\Nc1nc2ccccc2[nH]1)/c1ccc2ncccc2c1 | -5 | 0 | -3 | 6 | -10 | -2
CCCC(=O)c1cc2c(cc1NC(=O)c1ccccc1F)OCCO2 | -1 | -1 | 0 | -1 | 1 | 0
Cc1ccc(OCCn2nnc3ccccc32)cc1C | 3 | 1 | 1 | 2 | 13* | -1
O=C(Nc1ccccc1)c1cnc[nH]1 | 0 | 0 | 0 | 2 | 9 | -1
CCCCN(CCCC)CCNC(=O)c1cn(CC)c2ccc(S(=O)(=O)N3CCCC3)cc2c1=O | 1 | 4.5* | 1 | -1 | 2 | -1
CCCCCCS(=O)[C@H]1CS(=O)(=O)C[C@@H]1S(=O)CCCCCC (some centres not stated) | -1 | 0 | -1 | 0 | 17* | -2
O=C(N[C@H]1C/C=C\C[C@H](CC(=O)N(CCO)Cc2ccccc2)C(=O)NC[C@H](c2ccccc2)OC1=O)OCC1c2ccccc2-c2ccccc21 | . | . | 1 | 1 | . | .
Cc1cc(C)c(NC(=O)C2CCCN2CCC(C)C)c(C)c1 (configuration not stated) | -1 | 0 | 4.8* | 1 | 0 | -1
COc1cc(C(=O)N/N=C(\c2ccccc2)c2ccccn2)cc(OC)c1OC | -4 | -2 | -2 | 25 | -9 | -2
COc1ccc(-c2nc3c(C)cc(Br)cn3c2Cc2cccc(F)c2)cc1OC | 1 | -1 | . | . | 4 | -1
CCO[C@H]1OC(C(=O)N2CCN(Cc3ccc4c(c3)OCO4)CC2)=C[C@@H](C2CC2)[C@@H]1CCCO | -2 | 0 | 1 | 0 | 0 | -1
Cc1ccc(NC(=O)[C@H](C)NC(=O)C2CCN(C(=O)[C@@H](N)CC(C)C)CC2)cc1 | 6.0* | 0 | -1 | 10 | 2 | 0
CCc1noc(C)c1C(=O)OCC(=O)Nc1nc(-c2ccc(F)c(F)c2)cs1 | 0 | 0 | -1 | 2 | -2 | -1
Cc1ccc(O)c(NC(=O)c2cc(-c3cccs3)on2)c1 | 2 | 1 | 1 | -2 | 11* | 0
CCOC(=O)N/N=C/c1cc(C)n(-c2ccccc2)c1C | -1 | 0 | -2 | 20 | -1 | -2
SMILES | hcDAF12 agonist | DAX1 inh-1 | DAX1 inh-2 | AHR activator | hgDAF12 agonist | ssDAF12 agonist
Cn1cccc1C(=O)NCCc1ccc(Cl)cc1 | 2 | 4.0* | 1 | -3 | 5 | 0
COc1ccc(CCNC(=O)COc2ccc(C)nc2[N+](=O)[O-])cc1 | -1 | 0 | 4 | -2 | 1 | 0
Cc1[nH]n(-c2ccccc2)c(=O)c1C=NC1CCCCCC1 | 0 | 1 | 5.5* | 10 | 4 | -2
CC1CCCN(CCCNC(=O)C2CC(=O)N(CCc3ccccc3)C2)C1 (configuration not stated) | 3 | 3 | 0 | 2 | 0 | -2
CC(C)c1ccc(S(=O)(=O)NCc2ccc3c(c2)OCO3)cc1 | -1 | 0 | 0 | 0 | -1 | -2
COc1cc2ccccc2cc1C(=O)Nc1ccc(O)cc1 | 4 | 2 | 4.4* | 41 | 7 | 1.4*
Cc1ccc(NC(=O)CN2CCc3cc4c(cc3C2C)OCCCO4)cc1C (configuration not stated) | -1 | 0 | 0 | 0 | 2 | -1
O=C(CN1C(=O)COc2ccccc21)c1ccc(Cl)cc1 | -2 | -1 | 3 | 50* | 1 | -1
O=C(c1ccccc1)n1ccn(-c2ccccc2)c1=S | 0 | -1 | 0 | 51* | 1 | -2
S=C(Nc1ccccc1)N1CCN(c2ccccn2)CC1 | -2 | -1 | 0 | -3 | -3 | 1.9*
COc1ccc(Cc2c(-c3ccc(OC)c(OC)c3)nc3c(C)cc(Br)cn23)c(C)c1 | -2 | -2 | . | . | -4 | -2
CSc1ncnc2c1ncn2CCCNCCc1ccccn1 | 0 | 1 | 1 | . | 1 | -1
COc1ccc(N=Nc2c(C)[nH]c3ccccc23)cc1 | 3 | -1 | -1 | 42 | 4 | -1
COc1ccccc1N1CCN(CC(O)COc2ccc(C)cc2C)CC1 (configuration not stated) | -3 | 0 | -1 | 2 | 2 | -2
O=c1[nH]c2ccccc2c2cn(-c3ccccc3)nc12 | 3 | 0 | 1 | 64* | 9 | 0
COc1ccccc1N/C=C(\C#N)c1nc2ccccc2[nH]1 | 5 | 0 | 0 | 70* | 1 | 1.2*
Cc1ccc(COc2ccc3c(c2)OCO3)cc1 | 1 | 1 | 1 | 6 | 10 | 0

Source: PubChem BioAssay (The Scripps Research Institute Molecular Screening Center)
